Test results from PubChem BioAssay (NCI).
This is part of a sample that, as a whole, favours compounds with a hit. Of some 83,000 tested, about 20% had one in any assay.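 Assay: single dose, 48 h. Readout: percent growth (0 = no net growth; negative = cell death). Active: <10.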 Active and inactive are the calls of the source.

Legend:
Assay in all cases: NCI-60 one-dose screen, 48 h (100 = growth as untreated, 0 = no growth, -100 = all killed)
Settings in all cases: 10 µM unless noted
[1] = system: HCT-15 colon
[2] = system: HT29 colon
[3] = system: SNB-75 CNS
[4] = system: SNB-19 CNS
[5] = system: U251 CNS
[6] = system: PC-3 prostate
[7] = system: SK-MEL-5 melanoma
[8] = system: UACC-62 melanoma
[9] = system: LOX IMVI melanoma
[10] = system: SK-MEL-28 melanoma

Measured: growth

COc1cnc2c(c1)C(=O)c1c-2n(CCCN2CCN(C)CC2)c(=O)c2cc(Cl)ccc12
inactive: [1] 41.8% | [3] 38.7% | [4] 46.3% | [5] 45.4% | [6] 40.5% | [7] 65.4% | [9] 38.2%
active: [2] -60.6% | [8] -49% | [10] -53.8%

O=C(O)c1ccccc1Oc1cc(-c2ccco2)nc(OCCN2CCOCC2)n1
inactive: [1] 101% | [2] 92.5% | [3] 92.4% | [4] 96.9% | [5] 113% | [6] 127% | [7] 99.9% | [8] 98.9% | [9] 99.5% | [10] 106%

C[C@@H]1N=C(c2ccc3ccccc3c2)Nc2nc3ccccn3c2C1=O
inactive: [1] 33.8% | [3] 37.1% | [4] 53.3% | [5] 32.5% | [6] 52% | [7] 35.3% | [8] 48.8% | [9] 48.5% | [10] 59.9%
active: [2] 5.93%

Cc1cc(C#Cc2ccc(C(C)(C)C)cc2)ccc1-n1c(/C=C/c2c(Cl)cccc2Cl)nc2ccccc2c1=O
inactive: [1] 90.9% | [2] 93.2% | [3] 82% | [4] 105% | [5] 93.9% | [6] 80.8% | [7] 106% | [8] 101% | [9] 87.3% | [10] 126%

C=CCOc1ccc2c(C)cc(=O)oc2c1
inactive: [1] 101% | [2] 94.9% | [3] 111% | [4] 122% | [5] 89% | [6] 93% | [7] 108% | [8] 105% | [9] 105% | [10] 113%

CN(C)CCNC(=O)n1cc(-c2ccncc2)c(-c2cc(O)cc(Cl)c2)n1
inactive: [1] 77.1% | [2] 88.5% | [3] 103% | [4] 106% | [5] 81.6% | [6] 112% | [7] 77.3% | [8] 36.4% | [9] 76.3% | [10] 35.2%

Nc1c(N)c2ccccc2c2ccccc12
inactive: [1] 111% | [2] 108% | [3] 84.8% | [4] 104% | [5] 106% | [6] 89.5% | [7] 107% | [8] 95% | [9] 101% | [10] 110%

Fc1cc(-c2cnc3nonc3n2)c(Cl)cc1Cl
inactive: [1] 51% | [2] 87.9% | [3] 99.9% | [4] 90.4% | [5] 109% | [6] 85.3% | [7] 98.3% | [8] 82.3% | [9] 101% | [10] 91.8%

O=C1Nc2ccccc2/C1=C\c1nc(C2CCN(S(=O)(=O)c3ccc(F)cc3)CC2)n2ccccc12
inactive: [1] 90.5% | [2] 67.7% | [5] 41.3% | [6] 65.6% | [7] 75.3% | [8] 39.1% | [9] 49.2% | [10] 60.3%
active: [3] -10.4% | [4] -6.15%

Clc1ccc(-c2nc(-c3cccs3)no2)cc1
inactive: [1] 106% | [2] 96% | [3] 88.6% | [4] 105% | [5] 84.6% | [6] 84.4% | [7] 87.9% | [8] 88.1% | [9] 94.7% | [10] 112%

COC1(OC)C2(Cl)CCC1(Cl)C(Cl)=C2Cl
inactive: [1] 95% | [2] 101% | [3] 95.6% | [4] 105% | [5] 97.8% | [6] 100% | [7] 102% | [8] 101% | [9] 94.2% | [10] 107%

C[C@H](NC(=O)c1snnc1C1CC1)c1c(F)cccc1Cl
inactive: [1] 93.9% | [2] 119% | [3] 95.1% | [4] 142% | [5] 90% | [6] 98.9% | [7] 98.2% | [8] 87.8% | [9] 93.9% | [10] 110%

COc1cc(NCC(O)CN(CC(C)C)CC(C)C)c2ncccc2c1 (stereo not given)
inactive: [1] 80.1% | [2] 77.9% | [3] 82.8% | [4] 90.1% | [5] 80.7% | [6] 58.6% | [7] 86.1% | [8] 76.9% | [9] 83.6% | [10] 75.3%

Clc1ccc(Cl)c(N=Cc2ccc3c(c2)OCO3)c1
inactive: [1] 106% | [2] 110% | [3] 103% | [4] 107% | [5] 104% | [6] 107% | [7] 106% | [8] 103% | [9] 95.2% | [10] 116%

CN(C)CCCn1c(=O)c2cc([N+](=O)[O-])ccc2c2cnc3[nH]ccc3c21
inactive: [1] 48% | [2] 16.2% | [3] 49.5% | [4] 53.5% | [5] 57.4% | [6] 48.4% | [7] 69.4% | [8] 74.6% | [9] 38.5% | [10] 104%

CCN1C(=O)N(CC)C2C1NN=c1s/c(=C\c3ccco3)c(=O)n12 (stereo not given)
inactive: [1] 19.9% | [4] 22.7% | [5] 22.7% | [6] 17.7% | [7] 12.8% | [8] 29.2% | [9] 40.4% | [10] 58.9%
active: [2] 8.57% | [3] -1.06%

COc1cc(NC(=O)CSc2nc3ccc(Cl)cc3c(=O)n2-c2ccccc2)cc(OC)c1OC
inactive: [1] 99.6% | [2] 110% | [3] 71.6% | [4] 99.9% | [5] 92.5% | [6] 80.6% | [7] 83.8% | [8] 75% | [9] 90.8% | [10] 97.2%

CC(C)CCSc1nc(-c2ccc(F)cc2)c(C#N)c(N2CCCCC2)n1
inactive: [1] 97.7% | [2] 83.2% | [3] 94.2% | [4] 102% | [5] 93.6% | [6] 89.2% | [7] 95.8% | [8] 70.3% | [9] 93% | [10] 96.3%

Fc1ccc(-c2cnc3nonc3n2)c(F)c1
inactive: [1] 78.3% | [2] 113% | [3] 96.4% | [4] 92.5% | [5] 111% | [6] 73.3% | [7] 96.2% | [8] 87.6% | [9] 93.1% | [10] 101%

NC(N)=N/N=C/c1ccc(Cl)cc1
inactive: [1] 70.5% | [2] 35.9% | [3] 81.1% | [4] 91.2% | [5] 88.8% | [6] 84.8% | [7] 74.5% | [8] 78.8% | [9] 86.3% | [10] 93.5%

ClC1(Cl)C2CCCCCCC21 (stereo not given)
inactive: [1] 107% | [2] 97.5% | [3] 97.2% | [4] 99.6% | [5] 109% | [6] 98.7% | [7] 110% | [8] 103% | [9] 108% | [10] 107%

Nc1c(C(=O)C[C@@H](N)CO)ccc2c1C(=O)CCO2
active: [1] 6.97% | [2] -3.16% | [9] -61.7%
inactive: [3] 86.2% | [4] 27.4% | [5] 16.7% | [6] 57% | [7] 60.8% | [8] 30.5% | [10] 39.1%

O=C1NN(C(=O)c2ccccc2)C(c2ccc(Cl)c(Cl)c2)=C/C1=C\c1ccccc1[N+](=O)[O-]
active: [1] -28.1% [6.75 µM] | [2] 4.99% [6.75 µM] | [6] 9.01% [6.75 µM] | [7] -65.4% [6.75 µM] | [8] -69% [6.75 µM] | [9] -45.5% [6.75 µM]
inactive: [3] 25.1% [6.75 µM] | [4] 24.3% [6.75 µM] | [5] 14.7% [6.75 µM] | [10] 27.8% [6.75 µM]

CCN(CC)C(=O)O/N=C(/C)c1ccccc1
inactive: [1] 110% | [2] 102% | [3] 83% | [4] 99.6% | [5] 89.7% | [6] 98.6% | [7] 94.2% | [8] 99.1% | [9] 91.1% | [10] 97.9%

COc1cccc(N2CCN(c3ncnc4cc[nH]c34)CC2)c1
active: [7] -0.321%
inactive: [1] 83% | [2] 73.2% | [3] 84% | [4] 66.2% | [5] 66.9% | [6] 53% | [8] 58.8% | [9] 51.6% | [10] 80.8%
